# Data published in PubChem BioAssay (NCATS).
# Results filed as inconclusive are left out. A call without a number means that no potency is given here. Unmarked numbers belong to inactive results. Activity calls are given as the source filed them. The call rests on the fitted dose curve; in most records, active means well fitted curve in the direction sought with a large enough effect; inconclusive means small, poorly fitted or top-dose-only effect, or another doubt; inactive means no such curve, though single readings can be large; an effect the other way counts as inactive or inconclusive.
# Experiments:
# [1] = target: Rap guanine nucleotide exchange factor 3 (Homo sapiens) (UniProt O95398); assay: Confirmatory qHTS for antagonist of cAMP-regulated guanine nucleotide exchange factor 3 (EPAC1) (AID 1645880); conditions: EPAC1 Rap1B-BODIPY-GDP exchange, fluorescence; activity, negative = inhibition: at 115 µM (top of the series); further: nearly all actives have a fitted effect of over 55% in size; further: potency means the concentration at half of the fitted maximal effect
# Sequence of Rap guanine nucleotide exchange factor 3 (Homo sapiens) (O95398 whole entry, looked up): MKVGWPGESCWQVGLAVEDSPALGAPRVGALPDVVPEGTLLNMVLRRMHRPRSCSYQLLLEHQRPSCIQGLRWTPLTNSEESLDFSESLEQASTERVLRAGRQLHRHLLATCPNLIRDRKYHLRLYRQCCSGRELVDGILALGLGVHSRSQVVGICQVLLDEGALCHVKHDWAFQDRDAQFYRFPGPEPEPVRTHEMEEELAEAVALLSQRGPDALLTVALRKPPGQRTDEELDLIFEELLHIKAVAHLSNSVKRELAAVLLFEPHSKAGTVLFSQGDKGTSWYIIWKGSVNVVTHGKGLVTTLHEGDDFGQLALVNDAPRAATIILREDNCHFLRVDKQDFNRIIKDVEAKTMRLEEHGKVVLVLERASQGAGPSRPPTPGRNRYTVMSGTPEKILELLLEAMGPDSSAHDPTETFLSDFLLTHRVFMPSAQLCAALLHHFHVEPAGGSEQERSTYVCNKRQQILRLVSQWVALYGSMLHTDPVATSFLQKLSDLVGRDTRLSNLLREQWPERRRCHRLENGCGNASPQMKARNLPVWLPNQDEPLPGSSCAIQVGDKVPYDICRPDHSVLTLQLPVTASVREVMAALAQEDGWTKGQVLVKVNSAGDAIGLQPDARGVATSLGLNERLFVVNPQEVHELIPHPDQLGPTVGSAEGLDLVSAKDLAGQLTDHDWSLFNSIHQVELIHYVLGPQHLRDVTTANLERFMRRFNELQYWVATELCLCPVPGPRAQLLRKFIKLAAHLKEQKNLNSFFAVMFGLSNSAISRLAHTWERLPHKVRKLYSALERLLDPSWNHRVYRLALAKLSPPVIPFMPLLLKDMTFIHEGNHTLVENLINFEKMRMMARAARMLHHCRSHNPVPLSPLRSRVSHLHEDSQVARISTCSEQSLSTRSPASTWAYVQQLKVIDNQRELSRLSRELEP
# Outline: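 Released BODIPY-GDP fluoresces less than Rap1-bound BODIPY-GDP; the signal is followed at 480/540 nm at 5-min intervals over 30 min, after 5 min at room temperature. Reactions contain 100 nM EPAC1, 250 nM RAP1B-BODIPY-GDP and 50 uM GDP; results are normalized to ATA and DMSO.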
# [2] = target: Rap guanine nucleotide exchange factor 3 (Homo sapiens) (UniProt O95398); assay: Confirmatory qHTS for agonist of cAMP-regulated guanine nucleotide exchange factor 3 (EPAC1) (AID 1645881); conditions: EPAC1 Rap1B BODIPY-GDP exchange fluorescence; series mostly up to 154 µM; further: nearly all actives have a fitted effect of over 75% in size; further: potency means the concentration at half of the fitted maximal effect;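 on activation: EPAC1 catalysed release of BODIPY-GDP from Rap1B seen as fluorescence loss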
# [3] = target: Rap guanine nucleotide exchange factor 4 (Homo sapiens) (UniProt Q8WZA2); assay: Confirmatory qHTS for agonist of cAMP-regulated guanine nucleotide exchange factor 4 (EPAC2) (AID 1645884); conditions: EPAC2 GEF activity, Rap1B-BODIPY-GDP fluorescence; series mostly up to 154 µM;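 further: nucleotide exchange releases bodipy-GDP from Rap1 and this lowers its fluorescence; nearly all actives have a fitted effect of over 65% in size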; further: potency means the concentration at half of the fitted maximal effect
# Sequence of Rap guanine nucleotide exchange factor 4 (Homo sapiens) (Q8WZA2 whole entry, looked up): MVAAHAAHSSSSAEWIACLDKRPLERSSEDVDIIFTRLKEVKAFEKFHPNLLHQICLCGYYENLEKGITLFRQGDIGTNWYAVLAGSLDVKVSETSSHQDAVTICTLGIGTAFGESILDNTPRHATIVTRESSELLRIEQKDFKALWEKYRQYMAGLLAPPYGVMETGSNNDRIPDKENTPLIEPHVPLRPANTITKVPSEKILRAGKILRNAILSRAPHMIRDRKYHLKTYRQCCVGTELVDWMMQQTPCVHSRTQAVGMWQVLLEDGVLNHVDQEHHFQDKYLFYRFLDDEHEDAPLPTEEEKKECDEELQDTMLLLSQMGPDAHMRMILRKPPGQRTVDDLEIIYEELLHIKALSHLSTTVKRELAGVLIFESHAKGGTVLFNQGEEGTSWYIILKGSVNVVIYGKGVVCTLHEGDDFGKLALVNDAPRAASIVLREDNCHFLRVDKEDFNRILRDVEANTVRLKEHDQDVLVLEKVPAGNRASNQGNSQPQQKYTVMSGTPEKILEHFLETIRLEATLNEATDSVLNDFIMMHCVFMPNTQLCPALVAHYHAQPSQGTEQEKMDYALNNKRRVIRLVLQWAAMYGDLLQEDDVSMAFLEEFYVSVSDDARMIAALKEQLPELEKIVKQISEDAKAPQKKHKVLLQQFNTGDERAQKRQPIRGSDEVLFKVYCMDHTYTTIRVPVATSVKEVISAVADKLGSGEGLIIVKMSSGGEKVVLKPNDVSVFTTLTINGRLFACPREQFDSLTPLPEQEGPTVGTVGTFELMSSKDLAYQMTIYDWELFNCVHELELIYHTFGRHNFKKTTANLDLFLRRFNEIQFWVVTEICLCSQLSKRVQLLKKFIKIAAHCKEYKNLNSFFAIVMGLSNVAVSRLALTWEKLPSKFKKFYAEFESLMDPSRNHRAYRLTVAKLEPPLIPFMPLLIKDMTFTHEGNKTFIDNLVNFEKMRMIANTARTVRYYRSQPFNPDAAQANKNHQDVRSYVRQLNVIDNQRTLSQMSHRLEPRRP
# [4] = target: Rap guanine nucleotide exchange factor 4 (Homo sapiens) (UniProt Q8WZA2); assay: Confirmatory qHTS for antagonist of cAMP-regulated guanine nucleotide exchange factor 4 (EPAC2) (AID 1645885); conditions: EPAC2 Rap1B-BODIPY-GDP exchange fluorescence, biochemical; series mostly up to 12.7 µM; further: nearly all actives have a fitted effect of over 25% in size; further: potency means the concentration at half of the fitted maximal effect
# [5] = target: Rap guanine nucleotide exchange factor 3 (Homo sapiens) (UniProt O95398); assay: Counterscreen qHTS for antagonist of cAMP-regulated guanine nucleotide exchange factor 3 (EPAC1) (AID 1645888); conditions: Rap1B-BODIPY-GDP nucleotide exchange, fluorescence; series mostly up to 154 µM
# Outline: (§1)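 Rap1B–BODIPY-GDP (250 nM) with 50 uM GDP; compounds pin-transferred to 9.74 nM–152 uM final (activator) or from 7.32 nM upwards (inhibitor). Fluorescence Ex/Em 480/540 nm read at 5 and 30 min, then after adding cAMP or buffer, at room temperature.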
# [6] = target: Rap guanine nucleotide exchange factor 3 (Homo sapiens) (UniProt O95398); assay: Counterscreen qHTS for agonist of cAMP-regulated guanine nucleotide exchange factor 3 (EPAC1) (AID 1645889); conditions: EPAC1 Rap1B-BODIPY-GDP exchange, fluorescence; series mostly up to 154 µM; further: nearly all actives have a fitted effect of over 40% in size; further: potency means the concentration at half of the fitted maximal effect
# Outline: as §1
SMILES,Potency [1],Potency [2],activation [3],Potency [4],"activity change, negative = inhibition [5]",activation [6],Potency [3],Potency [5],Potency [6],outcome [4]
CCOC(=O)C1=C(CC)OC(N)=C(C#N)C1c1ccc(OC)c(OC)c1OC (centres undefined),inactive,inactive,"-0.762% [at 17.1 µM, percent relative to cAMP agonist control]",inactive,-16.4% [at 30.8 µM],8.26% [at 30.8 µM],,,,
COc1ccc(NC(=O)CCCSc2nc(-c3ccco3)cc(C(F)(F)F)n2)cc1,inactive,inactive,,inactive,,,inactive,inactive,inactive,
Cn1cccc1/C=C1\CCC/C(=C\c2cccn2C)C1=O,75.7 µM (active),inactive,,75.7 µM (active),,,inactive,inactive,39.8 µM (active),
CCCCn1c(N)c(N(CCOC)C(=O)c2cccc(S(=O)(=O)N(C)c3ccc(C)cc3)c2)c(=O)[nH]c1=O,inactive,inactive,"-4.77% [at 17.1 µM, percent relative to cAMP agonist control]",inactive,3.57% [at 30.8 µM],14.6% [at 30.8 µM],,,,
Cc1ccccc1NC1c2ccccc2C(=O)N1Cc1ccco1 (centres undefined),inactive,inactive,"2.58% [at 17.1 µM, percent relative to cAMP agonist control]",inactive,-11.4% [at 30.8 µM],17.8% [at 30.8 µM],,,,
Cn1cc(C(=O)C(=O)N2CCCCC2)c2ccccc21,inactive,inactive,,inactive,,,inactive,inactive,inactive,
O=C(O)CSc1cc(C(=O)c2ccccc2O)cn2c(=O)c3c(-c4ccccc4)csc3nc12,inactive,inactive,"-8.3% [at 17.1 µM, percent relative to cAMP agonist control]",inactive,-7.65% [at 30.8 µM],17.9% [at 30.8 µM],,,,
CC1CCC/C(=C\Nc2ccc(O)cc2)C1=O (centres undefined),inactive,inactive,"6.29% [at 17.1 µM, percent relative to cAMP agonist control]",inactive,-12.6% [at 30.8 µM],3.58% [at 30.8 µM],,,,
O=C(CCCOc1ccccc1)Nc1ccc(Cl)cn1,inactive,inactive,,inactive,,,inactive,inactive,inactive,
O=C(c1ccco1)N(Cc1cccs1)c1ccc(F)cc1,inactive,inactive,,inactive,,,inactive,inactive,inactive,
O=C1NC(=S)S/C1=C\c1coc2ccc(O)cc2c1=O,39.8 µM (active),inactive,"11% [at 17.1 µM, percent relative to cAMP agonist control]",inactive,-13.4% [at 30.8 µM],-0.252% [at 30.8 µM],,,,
O=C(c1cc(-c2ccc(Cl)cc2)nc2ccccc12)N1CCC1,inactive,inactive,,inactive,,,inactive,inactive,inactive,
CCOc1cnc(-c2c(-c3c(Cl)cccc3Cl)noc2C)o1,inactive,inactive,"1.16% [at 17.1 µM, percent relative to cAMP agonist control]",inactive,-6.2% [at 30.8 µM],12% [at 30.8 µM],,,,
Cc1nc2c(C(=O)NCCc3ccc(Cl)cc3)c[nH]n2c(=O)c1Cc1ccccc1F,84.9 µM (active),inactive,,inactive,,,inactive,inactive,inactive,
O=C(O)c1ccc(N/N=C/c2cccc(C(F)(F)F)c2)cc1,inactive,inactive,,inactive,,,inactive,inactive,inactive,
COc1cccc2c1Oc1ncccc1N(C(=O)CCC(=O)NCc1cccc(C)c1)C2,inactive,inactive,,inactive,,,inactive,inactive,inactive,
Cn1c(C(O)c2ccc(Br)cc2)nc(Cl)c1Cl (centres undefined),inactive,inactive,"-7.53% [at 17.1 µM, percent relative to cAMP agonist control]",inactive,-0.272% [at 30.8 µM],8.17% [at 30.8 µM],,,,
Cc1cccc(S(=O)(=O)NC(=O)C2(C)CCN2C(=O)Cc2cc(F)ccc2F)c1 (centres undefined),inactive,inactive,"11.8% [at 17.1 µM, percent relative to cAMP agonist control]",inactive,9.86% [at 30.8 µM],-2.2% [at 30.8 µM],,,,
COc1cc2c(cc1OC)CN(C(C)C(=O)N1CCc3ccccc31)CC2 (centres undefined),inactive,inactive,,inactive,,,inactive,inactive,inactive,
O=C1/C(=C\c2ccc(O)c(O)c2)C(c2ccccc2)=NN1c1ccccc1,16.9 µM (active),inactive,,inactive,,,inactive,inactive,inactive,

SMILES,Potency [1],Potency [2],activation [3],Potency [4],"activity change, negative = inhibition [5]",activation [6],Potency [3],Potency [5],Potency [6],outcome [4]
CSc1ccc(/C=N/NC(=O)CN2CCN(Cc3ccc(Cl)cc3)CC2)cc1,inactive,inactive,,inactive,,,inactive,inactive,inactive,
COc1cc(CNc2ccc(O)cc2)cc(Br)c1OCc1ccccc1,inactive,inactive,,inactive,,,inactive,inactive,inactive,
COc1ccc(S(=O)(=O)N2CCCCC2)cc1C(C)C,inactive,inactive,,8.49 µM (active),,,inactive,inactive,inactive,
CCOC(=O)C1CCCN(C(=O)C2(c3ccc(Cl)cc3)CCCC2)CC1 (centres undefined),inactive,inactive,,inactive,,,inactive,inactive,inactive,
COc1cc(C(C)=O)ccc1COc1ccc(C(=O)O)cc1OC,inactive,inactive,"7.71% [at 17.1 µM, percent relative to cAMP agonist control]",inactive,-10.4% [at 30.8 µM],-0.313% [at 30.8 µM],,,,
COc1ccc(C(=O)Nc2cccc(/C=C(/CCC(=O)O)c3nc4ccccc4s3)c2)cc1,15.1 µM (active),inactive,,inactive,,,inactive,inactive,inactive,
[O-][n+]1c2ccccc2[n+]([O-])c2cc(O)ccc21,37.9 µM (active),inactive,,inactive,,,inactive,inactive,inactive,
COc1ccc(NC(=O)N2CCN3CCCCC3C2)cc1OC (centres undefined),inactive,inactive,,inactive,,,inactive,inactive,inactive,
N#Cc1c(Nc2ccccc2)sc(C(=O)c2ccccc2)c1N,inactive,inactive,"9.46% [at 17.1 µM, percent relative to cAMP agonist control]",inactive,13.4% [at 30.8 µM],19.9% [at 30.8 µM],,,,
NC(=O)c1ccsc1NC(=O)CS(=O)(=O)c1ccc(F)cc1,inactive,inactive,,inactive,,,inactive,inactive,inactive,
O=C(NN1C(=O)/C(=C\c2ccc(O)c([N+](=O)[O-])c2)SC1=S)c1ccccc1Cl,50.1 µM (active),inactive,"-1.95% [at 17.1 µM, percent relative to cAMP agonist control]",inactive,-8.56% [at 30.8 µM],0.476% [at 30.8 µM],,,,
COc1ccc(/C=N/Nc2nnc(C)n2N)cc1OC(C)=O,inactive,inactive,,inactive,,,inactive,inactive,inactive,
COc1ccc(C)cc1-n1c(-c2ccc(Cl)cc2)cc2c1CC(C)(C)CC2=O,inactive,inactive,,,,,inactive,inactive,inactive,inactive [at 12.7 µM]
COC(=O)c1cc2ccsc2n1Cc1cccc(F)c1,inactive,inactive,,inactive,,,inactive,inactive,inactive,
CN1/C(=C\C=C2/SC(=S)N(CC(=O)O)C2=O)C(C)(C)c2ccccc21,inactive,44.7 µM (active),,inactive,286% [at 30.8 µM],,7.94 µM (active),,10 µM (active),
Cc1ccc(Nc2ccc(N3CCN(C(=O)c4ccc([N+](=O)[O-])cc4)CC3)nn2)cc1,inactive,inactive,,inactive,,,inactive,inactive,inactive,
CC(Oc1ccc(Br)cc1)C(=O)NCC(c1cccs1)N1CCOCC1 (centres undefined),inactive,inactive,,inactive,,,inactive,inactive,inactive,
CCOc1cc(/C=C2\SC(=S)N(NS(=O)(=O)c3ccc(C)cc3)C2=O)ccc1O,19 µM (active),inactive,,inactive,,,inactive,inactive,inactive,
Cc1ccc(C)c(S(=O)(=O)Nc2ccc(C(=O)NCC(c3ccco3)N(C)C)cc2)c1 (centres undefined),inactive,inactive,"5.83% [at 17.1 µM, percent relative to cAMP agonist control]",inactive,-1.62% [at 30.8 µM],6.54% [at 30.8 µM],,,,
